We go through 19 molecules from PubChem BioAssay.

Unmarked numbers belong to inactive results. For some assays here: Entries with a potency or affinity are not part of this list. Calls of active or inactive are those of the source. Unless noted, the rule behind the calls is not given here.

Test [1] can be described thus: antimalarial activity against Dd2 strain (AID 2302;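 active = growth inhibition above 50% at the single 2 µM test dose, taken to imply half-maximal potency below 2 µM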;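 note: 0% = DMSO untreated growth and 100% = chloroquine plus artemisinin killed control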). The conditions noted are these: P. falciparum Dd2 in RBCs, LDH growth readout, 72 h; at 2 µM; stronger effect = higher value.
A short description of test [2]: HepG2 cytotoxicity, primary screen, cytotoxicity control for P. falciparum antimalarial project, cell-based, ATP luminescence (AID 2303;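 active = inhibition above 50%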;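 note: 0% = DMSO wells and 100% = digitonin-killed cells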). The conditions noted are these: HepG2 viability, 24-48 h, at 10 µM, stronger effect = higher value.
Test [3] concerns the target L-lactate dehydrogenase (Plasmodium falciparum (isolate CDC / Honduras)) (UniProt Q27743). As to the kind of experiment: PfLDH activity inhibition – cell lysate, 3D7 strain, counter-screen for P. falciparum growth inhibition project (AID 2304).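 Note: 0% = vehicle and 100% = reference inhibitor.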 The following applies: P. falciparum 3D7 crude extract, LDH APAD/NBT absorbance; at 2 µM; stronger effect = higher value. (The purpose of a counterscreen is to sort out artefacts and off-target activity.)

A short description of test [4]: inhibition of 3D7 malaria parasite growth – strain 3D7 (AID 2306).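 Note: 0% = DMSO wells and 100% = chloroquine plus artemisinin control wells.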 The following applies: P. falciparum 3D7 erythrocytic growth, LDH absorbance, 72 h; at 2 µM; stronger effect = higher value.
The target in test [5] is Calcium-dependent protein kinase 1 (Plasmodium falciparum (isolate 3D7)) (UniProt P62344). As to the kind of experiment: PfCDPK1 kinase inhibitors, biochemical, TCAMS library (AID 1159585; cut-off not given, nearly all actives have IC50 up to about 0.98 µM;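 note: inhibitors leave more ATP so luminescence rises with inhibition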). The conditions noted are these: recombinant PfCDPK1, Kinase-Glo ATP depletion luminescence. (In general: In Kinase-Glo more light means more ATP remaining.)
Calcium-dependent protein kinase 1 (Plasmodium falciparum (isolate 3D7)), sequence (P62344 whole entry, looked up): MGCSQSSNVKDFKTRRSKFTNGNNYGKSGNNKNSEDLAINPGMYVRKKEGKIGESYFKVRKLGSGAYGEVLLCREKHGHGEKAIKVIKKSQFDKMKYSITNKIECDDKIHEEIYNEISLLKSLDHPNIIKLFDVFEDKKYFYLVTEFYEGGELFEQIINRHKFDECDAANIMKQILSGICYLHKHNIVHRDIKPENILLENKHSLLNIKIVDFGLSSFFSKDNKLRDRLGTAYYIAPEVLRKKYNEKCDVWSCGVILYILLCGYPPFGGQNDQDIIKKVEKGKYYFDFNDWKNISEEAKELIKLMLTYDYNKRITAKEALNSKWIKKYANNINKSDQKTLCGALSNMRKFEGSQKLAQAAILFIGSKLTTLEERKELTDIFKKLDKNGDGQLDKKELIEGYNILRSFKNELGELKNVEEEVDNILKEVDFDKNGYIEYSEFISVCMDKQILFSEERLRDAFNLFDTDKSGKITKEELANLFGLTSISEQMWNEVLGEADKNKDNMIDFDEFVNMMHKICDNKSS
Test [6] has as its target Plasmodium falciparum protein kinase 6 (PK6, PF3D7_1337100) (UniProt Q8IDW1). As to the kind of experiment: PfPK6 kinase inhibitors, biochemical, TCAMS library (AID 1159586). The following applies: recombinant PfPK6, Kinase-Glo ATP depletion luminescence.
For test [7], the target named is Protein kinase 7 (PK7), Plasmodium falciparum 3D7 (PF3D7_0213400) (UniProt Q7YTF7). Nature of the test: inhibition of Plasmodium PK7 catalytic activity – biochemical, TCAMS antimalarial set, Kinase-Glo luminescence (AID 1159587). The conditions noted are these: recombinant PfPK7, Kinase-Glo ATP depletion luminescence.
Protein kinase 7 (PK7), Plasmodium falciparum 3D7 (PF3D7_0213400), sequence (Q7YTF7 1-343): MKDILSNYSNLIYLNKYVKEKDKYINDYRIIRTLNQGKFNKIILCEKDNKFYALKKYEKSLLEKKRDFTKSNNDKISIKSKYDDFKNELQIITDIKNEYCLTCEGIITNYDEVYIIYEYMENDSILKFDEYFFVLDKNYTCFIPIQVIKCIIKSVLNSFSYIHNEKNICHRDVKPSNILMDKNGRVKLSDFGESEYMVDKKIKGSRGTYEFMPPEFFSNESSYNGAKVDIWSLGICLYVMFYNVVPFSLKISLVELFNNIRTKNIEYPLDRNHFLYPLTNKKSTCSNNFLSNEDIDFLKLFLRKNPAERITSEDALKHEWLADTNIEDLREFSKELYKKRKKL
Test [8] deals with Calcium-dependent protein kinase 4 (Plasmodium falciparum (isolate 3D7)) (UniProt Q8IBS5). Nature of the test: PfCDPK4 kinase inhibitors, biochemical, TCAMS library (AID 1159588; cut-off not given, nearly all actives have IC50 up to about 0.91 µM). The following applies: recombinant PfCDPK4, Kinase-Glo ATP depletion luminescence.
Calcium-dependent protein kinase 4 (Plasmodium falciparum (isolate 3D7)), sequence (Q8IBS5 whole entry, looked up): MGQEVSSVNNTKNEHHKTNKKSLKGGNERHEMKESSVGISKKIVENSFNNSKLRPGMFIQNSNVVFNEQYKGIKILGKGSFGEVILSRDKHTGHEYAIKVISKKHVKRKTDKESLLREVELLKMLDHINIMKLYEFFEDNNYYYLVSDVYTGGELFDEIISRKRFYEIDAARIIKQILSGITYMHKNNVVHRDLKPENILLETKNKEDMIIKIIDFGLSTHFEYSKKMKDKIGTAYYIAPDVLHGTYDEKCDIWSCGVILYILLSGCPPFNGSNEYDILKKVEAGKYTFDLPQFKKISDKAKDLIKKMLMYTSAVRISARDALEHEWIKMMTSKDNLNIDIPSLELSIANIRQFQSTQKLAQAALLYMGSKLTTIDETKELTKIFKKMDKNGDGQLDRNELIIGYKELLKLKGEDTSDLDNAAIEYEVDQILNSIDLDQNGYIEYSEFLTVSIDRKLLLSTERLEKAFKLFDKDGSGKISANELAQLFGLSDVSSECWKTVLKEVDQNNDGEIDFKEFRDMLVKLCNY

Broadly, the inhibition is the relative decrease from the control value, in per cent.

Plasmodium falciparum protein kinase 6 (PK6, PF3D7_1337100), sequence (Q8IDW1 1-305): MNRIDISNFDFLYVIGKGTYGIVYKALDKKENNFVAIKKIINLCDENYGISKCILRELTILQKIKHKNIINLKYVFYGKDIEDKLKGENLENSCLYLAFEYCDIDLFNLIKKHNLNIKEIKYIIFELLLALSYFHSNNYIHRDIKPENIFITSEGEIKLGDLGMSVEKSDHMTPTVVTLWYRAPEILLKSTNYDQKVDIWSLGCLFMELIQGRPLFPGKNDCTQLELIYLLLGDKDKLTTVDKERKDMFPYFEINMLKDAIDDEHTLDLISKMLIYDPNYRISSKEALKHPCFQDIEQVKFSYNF
L-lactate dehydrogenase (Plasmodium falciparum (isolate CDC / Honduras)), sequence (Q27743 whole entry, looked up): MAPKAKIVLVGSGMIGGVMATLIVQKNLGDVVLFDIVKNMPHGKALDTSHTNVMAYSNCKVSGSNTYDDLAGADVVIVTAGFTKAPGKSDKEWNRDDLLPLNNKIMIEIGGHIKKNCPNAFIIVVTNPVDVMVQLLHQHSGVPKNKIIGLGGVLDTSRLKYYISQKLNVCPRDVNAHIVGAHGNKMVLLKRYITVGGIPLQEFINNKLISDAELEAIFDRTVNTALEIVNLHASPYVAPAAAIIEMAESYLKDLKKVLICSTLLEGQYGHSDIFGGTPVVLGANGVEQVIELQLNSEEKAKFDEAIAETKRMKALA

`Brc1ccc(C=NNc2nc3ccccc3[nH]2)cc1`: the growth inhibition was 90% (active) in test [1] and 102% (active) in test [4]. The inhibition is -3% in test [2] and 0% in test [3]. The result in test [5], in test [6], in test [7] and in test [8] was inactive.

Regarding `COc1cc(C(=O)NCc2nn(CCN3CCC(N4CCCC4)CC3)cc2-c2ccc(Cl)c(Cl)c2)cc(OC)c1OC`, the growth inhibition in test [1] is -8%; in test [4], 97% (active). The inhibition in test [2] was 16%; in test [3] it was -1%. For the same molecule, the outcome in test [5], in test [6], in test [7] and in test [8] was inactive.

For `COc1ccc(OCc2ccccn2)c(C2CCN(CCCCNC(=O)c3ccc(NC(=O)c4ccc(Cl)cc4)cc3)CC2)c1`, the results for the growth inhibition in test [1] and in test [4] were 71% (active) and 98% (active), respectively. Besides, the inhibition in test [2] was 18%; in test [3] it was 4%. In addition, the result in test [5], in test [6], in test [7] and in test [8] was inactive.

Consider `CNC(=O)C(C)N(c1ccc(Cl)cc1)c1nc(C(C)(C)C)cs1` (configuration not stated), for which the growth inhibition in test [1] was 98% (active); in test [4] it was 99% (active). Besides, the results for the inhibition in test [2] and in test [3] were 0% and 7%, respectively. The outcome in test [5], in test [6], in test [7] and in test [8] was inactive.

Take `COc1ccc(OCC(=O)Nc2nc(-c3ccc(OC)cc3)c(C)s2)cc1`: the growth inhibition in test [1] is 87% (active); in test [4], 100% (active). Further, the figures for the inhibition in test [2] and in test [3] were -3% and -6%, respectively. Moreover, the outcome in test [5], in test [6], in test [7] and in test [8] was inactive.

Take `CC(=O)N1Cc2ccccc2C1=O`: the results for the growth inhibition in test [1] and in test [4] were -1% and 97% (active), respectively. Moreover, the inhibition is 10% in test [2] and -4% in test [3]. Further, the result in test [5], in test [6], in test [7] and in test [8] was inactive.

With `c1csc(-c2nc(N3CCCC3)ncc2-c2ccsc2)n1`, the growth inhibition was 75% (active) in test [1] and 89% (active) in test [4]. In addition, the inhibition was 1% in test [2] and 3% in test [3]. The outcome in test [5], in test [6], in test [7] and in test [8] was inactive.

Turning to `Cc1cc(Br)c(OCCCON2C(N)=NC(N)=NC2(C)C)c(Br)c1`, the growth inhibition was 97% (active) in test [1] and 95% (active) in test [4]. Moreover, the inhibition was 62% (active) in test [2] and -3% in test [3]. Also, the result in test [5], in test [6], in test [7] and in test [8] was inactive.

With `CC(=O)Nc1nc(C(=O)Nc2cccc(-c3ccc(-c4nc5ccc(F)cc5[nH]4)cc3)c2)cs1`, the results for the growth inhibition in test [1] and in test [4] were 32% and 101% (active), respectively. Also, the inhibition in test [2] was 54% (active); in test [3] it was -4%. In addition, the result in test [5], in test [6], in test [7] and in test [8] was inactive.

Take `CCCCCN1CCCC(NS(=O)(=O)c2cccc(C(=O)Nc3cccc(C(F)(F)F)c3)c2)C1` (configuration not stated): the growth inhibition was 5% in test [1] and 86% (active) in test [4]. In addition, the inhibition in test [2] was 22%; in test [3] it was -2%. In addition, the result in test [5], in test [6], in test [7] and in test [8] was inactive.

Turning to `Cn1ncc2ccc(Nc3nccc(-c4ccc5c(c4)c(N)nn5C)n3)cc21`, the results for the growth inhibition in test [1] and in test [4] were 96% (active) and 99% (active), respectively. For the same molecule, the inhibition in test [2] is 48%; in test [3], -2%. For the same molecule, the result in test [5], in test [6], in test [7] and in test [8] was inactive.

Take `O=C(/C=C/c1ccc(Cl)c(Cl)c1)NCCCCCN1CCC(NC(=O)Nc2ccc([N+](=O)[O-])cc2)CC1`: the growth inhibition in test [1] was 2%; in test [4], 102% (active). Besides, the inhibition in test [2] is 20%; in test [3], 2%. Further, the outcome in test [5], in test [6], in test [7] and in test [8] was inactive.

Take `CN1C[C@@H](c2ccccc2)c2cc(O)c(CN3CCCCC3)cc2C[C@H]1Cc1ccccc1`: the growth inhibition in test [1] and in test [4] was 99% (active) in each case. Also, the values for the inhibition in test [2] and in test [3] were -6% and -8%, respectively. Further, the result in test [5], in test [6], in test [7] and in test [8] was inactive.

With `CS(=O)(=O)c1ccc2c(c1)CCN(CCC1CCC(NC(=O)c3cc4cccc(Br)c4[nH]3)CC1)CC2` (configuration not stated), the growth inhibition in test [1] was 7%; in test [4], 92% (active). The figures for the inhibition in test [2] and in test [3] were 27% and -8%, respectively. Moreover, the result in test [5], in test [6], in test [7] and in test [8] was inactive.

For `NCc1ccc(-c2ccc3c(N)nccc3c2)cc1`, the growth inhibition in test [1] is 92% (active); in test [4] it was 100% (active). In addition, the inhibition in test [2] was 28%; in test [3] it was 0%. Also, the outcome in test [5], in test [6], in test [7] and in test [8] was inactive.

Take `O=C(Nc1cccc(-c2ccc(-c3nc4ccc(F)cc4[nH]3)cc2)c1)Nc1ccc(F)c(F)c1F`: the growth inhibition in test [1] and in test [4] was 98% (active) each time. Also, the inhibition in test [2] was 53% (active); in test [3], 3%. Moreover, the outcome in test [5], in test [6], in test [7] and in test [8] was inactive.

On to `O=C(Nc1ccc(CN2CCCCC2)cc1)c1ccc(COc2ccc([N+](=O)[O-])cc2)o1`, for which the growth inhibition in test [1] was -3%; in test [4], 86% (active). The values for the inhibition in test [2] and in test [3] were 12% and -1%, respectively. For the same molecule, the result in test [5], in test [6], in test [7] and in test [8] was inactive.

For `Cc1cc(N[C@@H](CC(C)C)C(=O)NCCOc2ccccc2)nc(NCC2CCCCC2)n1`, the growth inhibition in test [1] is 53% (active); in test [4], 97% (active). Besides, the inhibition in test [2] was 24%; in test [3], -1%. Besides, the outcome in test [5], in test [6], in test [7] and in test [8] was inactive.

`CC(C)C[C@@H](NC(=O)NC1CCC(CCN2[C@@H]3CC[C@H]2CC(OC(=O)C(CO)c2ccccc2)C3)CC1)C(O)(c1ccccc1)c1ccccc1` (some centres not stated): the results for the growth inhibition in test [1] and in test [4] were 71% (active) and 95% (active), respectively. For the same molecule, the inhibition was 21% in test [2] and -6% in test [3]. For the same molecule, the result in test [5], in test [6], in test [7] and in test [8] was inactive.
